# Screens: PubChem BioAssay, National Center for Advancing Translational Sciences (NCATS)
# An excerpt weighted towards active compounds, which were near 6.2% of everything screened.
# HT1080-NT tox = kills 2HG-producing HT-1080-NT fibrosarcoma cells; 1.6% of 360,000 active; Potency, µM (top dose mostly 46.1 µM), for inactives: top-dose activity, negative = less viability, hits mostly cytotoxic; HT-1080-NT fibrosarcoma viability, CellTiter-Glo ATP luminescence, 48 h;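 also: NT is the 2HG producing partner of a matched IDH1 knockdown line; 0% = DMSO-treated cells and -100% = media-only wells without cells; nearly all actives have a fitted effect of over 55% in size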
#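 HT-1080-NT; 750 cells/well; 5% FBS RPMI; 48 h compound, 37 degrees C; CellTiter-Glo luminescence; curve fitting and curve-class assignment.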
# ATXN viability = reduces viability in counter-screen for ATXN expression inhibitors | AID 651635 | 0.49% of 400,000 active | S2 cells (HEK-293 line with an ATXN2-luciferase reporter) viability, CellTiter-Fluor protease fluorescence, 24 h | Potency, µM (highest dose often 56.7 µM), most hits filed as cytotoxic; also: nearly all actives have a fitted effect of over 40% in size
# KB-V1 MDR tox = kills drug-selected multidrug resistant KB-V1 cells. KB-V1 MDR cells viability, CellTiter-Glo, 72 h. Potency, µM (highest dose often 46.1 µM), actives largely listed as cytotoxic. 3.4% of 400,000 active; also: % is scaled to controls: 0 for no effect and ±100 for the full control effect; nearly all actives have a fitted effect of over 60% in size
#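 qHTS viability screen in drug-selected KB-V1 MDR cells: 72 h compound treatment at 37 degrees C, ATP luminescence end point.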
# ATXN2 expr inh = ATXN2 expression inhibition; HEK-293 ATXN2-luciferase reporter, luminescence, 24 h; Potency, µM (doses to about 57 µM), without a hit: at the top dose activity change, negative = inhibition, usual class: inhibitors; 0.72% of 360,000 active; AID 1745845; also: % is scaled to controls: 0 for no effect and ±100 for the full control effect; nearly all actives have a fitted effect of over 55% in size
#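 ATXN2-luciferase reporter cells (luciferase flanked by upstream and downstream ATXN2 gene portions) were treated 24 h at 37 °C with compounds at up to 57 uM. SteadyGlo luminescence gave expression; GF-AFC fluorescence gave viability.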
# KB-3-1 cytotox = kills parental KB-3-1 adenocarcinoma cells. KB-3-1 viability, CellTiter-Glo ATP luminescence, 72 h. Potency, µM (titrated, usually from 46.1 µM), actives largely listed as cytotoxic. 1.4% of 400,000 active; also: % is scaled to controls: 0 for no effect and ±100 for the full control effect; nearly all actives have a fitted effect of over 60% in size
#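 Parental KB-3-1 viability, qHTS format: 72 h compound exposure, 37 °C; CellTiter-Glo; media-only wells and DMSO plates as controls; concentration-effect fits on corrected data.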
# HT1080 IDH1KD tx = toxicity to HT-1080 IDH1 knockdown cells (counter line). HT-1080 IDH1 knockdown viability, ATP luminescence, 48 h. Potency, µM (top dose mostly 46.1 µM), inactives show top-dose activity, negative = toxicity, usual class: cytotoxic. 2% of 360,000 active;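 also: 0% = DMSO wells and -100% = cell-free medium wells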
#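 Knockdown cells (IDH1KD HT-1080) received compounds 2 h after plating at 750 cells/well and were kept 48 h at 37 °C in 5% FBS RPMI. A CellTiter-Glo luminescence read gave % activity for curve fitting.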
# * = called active by the depositor; i = inactive; ? = inconclusive; . = no result shown. Calls follow the shape of the dose curve; as a rule, active = well fitted curve in the direction sought with a large enough effect; inconclusive = small, poorly fitted or top-dose-only effect, or another doubt; inactive = no such curve, though single readings can be large; an effect the other way counts as inactive or inconclusive. Potency is read from the fitted curve at half-maximal effect.
SMILES,HT1080-NT tox,ATXN viability,KB-V1 MDR tox,ATXN2 expr inh,KB-3-1 cytotox,HT1080 IDH1KD tx
COC(=O)c1cc(=O)n(Cc2ccco2)c(=Nc2ccc(F)c(Cl)c2)s1,?,.,?,28.2µM*,18.4µM*,?
CNS(=O)(=O)c1cn(CC(=O)Nc2ccc(C)c(N(C)C)c2)cc1S(=O)(=O)NC,.,.,i,.,i,.
O=C(N/N=C/c1cc(Br)c(O)c(Br)c1O)c1cccnc1,?,?,i,.,?,10.3µM*
CCOCCCn1c(SCC(=O)N2CCOCC2)nc2ccccc2c1=O,4.7%,i,?,18.9%,i,2.4%
CCC[N+]1(CC#CCC(c2ccccc2)c2ccccc2)CCCCC1,-27.0%,?,i,?,2.59µM*,?
CCCN(c1ccc(C(C)C)cc1)S(=O)(=O)c1ccc2c(c1)oc(=O)n2CC(=O)OCC,.,?,i,-38.3%,i,.
O=C(N/N=C/C1CC=CCC1)c1cc2ccccc2cc1O (stereo unspecified),?,i,i,-13.4%,i,18.4µM*
CCOC(=O)c1ccc(NC(=O)CC2C(=O)N(c3ccc(F)cc3)C(=O)N2Cc2ccc(C)cc2)cc1 (stereo unspecified),.,?,i,?,i,.
OCCNc1c2ccccc2nc2c(F)c(F)c(F)c(F)c12,?,.,?,7.52µM*,i,4.61µM*
O=C(Cn1cc(S(=O)(=O)Cc2cccc(Cl)c2)c2ccccc21)Nc1ccccc1Cl,.,.,i,.,?,.
Cc1ccc(S(=O)(=O)N2CCCCC2C(=O)N2CCN(Cc3ccccc3)CC2)cc1 (stereo unspecified),6.3%,i,4.61µM*,-7.7%,?,3.1%
O=S1(=O)CC(N2CCN(Cc3ccccc3F)CC2)CN1Cc1cn(Cc2ccc(C(F)(F)F)cc2)nn1 (stereo unspecified),-17.9%,?,?,-33.6%,?,?
COc1ccc(-c2nc3c(=O)n(C)c(=O)nc-3n(C)n2)cc1,.,.,4.61µM*,.,0.651µM*,.
Cc1cc(C)cc(Nc2ccc([N+](=O)[O-])nc2[N+](=O)[O-])c1,2.2%,i,i,-8.6%,i,13.6%
O=C(CSc1nc2c([nH]c3ccccc32)c(=O)n1-c1ccccc1F)Nc1cccc(C(F)(F)F)c1,.,?,?,?,14.6µM*,.
CC1(C(=O)Nc2ccc(Cl)c(C(F)(F)F)c2)Cc2c(-c3cccc(C(N)=O)c3)ccnc2O1 (stereo unspecified),23.1µM*,?,?,?,i,?
COc1cc(C2=NOC(C(=O)NCc3ccccn3)C2)cc(OC)c1OC (stereo unspecified),1.6%,i,i,9.4%,i,-4.8%
CCN(CC)c1cc(C)c2cc(NC(=O)c3ccccc3Cl)ccc2n1,.,?,i,-16.7%,?,.
CCCN1CCN(CCCNC(=O)Cn2c(-c3cccs3)cc3ccccc32)CC1,.,i,i,-14.1%,?,.
COc1ccc(N2C(=O)c3ccccc3NC2c2ccc(OC)c(COc3ccc(NC(C)=O)cc3)c2)cc1 (stereo unspecified),.,.,i,.,i,.
CC(=O)N1CCN(c2ccc(NC(=O)c3ccc(Br)o3)cc2Cl)CC1,3.8%,i,i,.,i,-1.5%
COc1ccc(C(=O)NCc2ccc(N3CCN(C(=O)OC(C)(C)C)CC3)cc2)cc1,3.1%,i,0.731µM*,0.5%,?,-11.1%
Cc1ccccc1OCC(=O)NCC(=O)OCc1ccc2ccccc2c1,.,.,i,.,i,.
C=CCNC(=O)/C(=C/c1ccccc1OCC)NC(=O)c1ccccc1,4.1%,i,11.6µM*,4.7%,i,8.5%
COc1ccccc1S(=O)(=O)Cc1ccc(C(=O)N2CCN(c3cc(Cl)ccc3C)CC2)o1,.,i,18.4µM*,-6.9%,?,.
